Among the data in PubChem BioAssay (NCATS) are Potency and outcome values, retold here.

Test [1] deals with Ubiquitin carboxyl-terminal hydrolase 1 (Homo sapiens) (UniProt O94782). Put plainly: Inhibitors of USP1/UAF1: Pilot qHTS (AID 504865). Further: nearly all actives have a fitted effect of over 35% in size. Further: potency means the concentration at half of the fitted maximal effect. As to conditions: purified USP1/UAF1, Ub-rhodamine cleavage fluorescence; series mostly up to 114 µM. The essentials:
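USP1/UAF1 complex at 1 nM preincubated 15 min at room temperature with compound, then Ub-Rho substrate added at 150 nM final. Fluorescence (480/540 nm) read kinetically in 50 mM HEPES pH 7.8, 0.5 mM EDTA, 1 mM TCEP, 0.1 mg/ml BSA, 0.01% Tween-20.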
On the technique in general: Quantitative high-throughput screening tests each substance at several concentrations.

Test [2] in a line: qHTS for Inhibitors of Plasmodium falciparum (DD2) proliferation (AID 504314).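 Further: parasite DNA measured by SYBR Green fluorescence after red cell lysis.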 As to conditions: P. falciparum Dd2 in erythrocytes, SYBR Green growth, 72 h; series mostly up to 6.11 µM. In a few lines:
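Normalization used 0.29 uM artemisinin as full inhibition and DMSO as baseline. Parasitized erythrocytes were exposed to compounds for 72 h (37C, 5% CO2), then lysed with saponin/Triton buffer containing SYBR Green I.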

Test [3] can be described thus: qHTS for Inhibitors of Plasmodium falciparum (GB4) proliferation (AID 504315). Further: nearly all actives have a fitted effect of over 50% in size. The following applies: P. falciparum GB4 in erythrocytes, SYBR Green DNA, 72 h; series mostly up to 6.7 µM. In a few lines: (§1)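 Parasite growth measured as SYBR Green DNA fluorescence (ex 485, em 535 nm) after overnight lysis following 72 h culture at 37 °C, 0.3% parasitemia, 2.5% hematocrit. Values normalized against DMSO and 0.29 uM artemisinin controls, with plate-stack correction.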

Test [4] in a line: qHTS for Inhibitors of Plasmodium falciparum (7G8) proliferation (AID 504316). Further: nearly all actives have a fitted effect of over 65% in size. As to conditions: P. falciparum 7G8 in erythrocytes, SYBR Green DNA, 72 h; series mostly up to 6.7 µM. The essentials:
as §1

Test [5] can be described thus: qHTS for Inhibitors of Plasmodium falciparum (CP250) proliferation (AID 504320). As to conditions: P. falciparum CP250 in erythrocytes, SYBR Green DNA, 72 h; series mostly up to 6.7 µM. In a few lines: as §1
Test [6] deals with Galactokinase (Homo sapiens) (UniProt P51570). Put plainly: qHTS Validation Assay for Inhibitors of Human Galactokinase (GALK) (AID 493189). The following applies: purified human GALK enzyme activity, qHTS 7-point titration; series mostly up to 57.5 µM. The essentials: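 GALK (5 nM) with 35 uM ATP and 100 uM galactose in HEPES pH 8.0 with MgCl2, NaCl, DTT and BSA. Reaction ran 1 h at room temperature. Residual ATP read by Kinase-Glo Plus luminescence.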

The nature of test [7]: Validation screen for small molecules that induce DNA re-replication in SW480 colon adenocarcinoma cells (AID 504364). The following applies: DNA re-replication phenotype (high-content imaging); series mostly up to 46.1 µM. In a few lines:
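Hoechst-stained SW480 nuclei, imaged at 405 nm excitation after 48 hr compound exposure, were counted for elevated DNA content as the re-replication signal.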

Records with an inconclusive call do not appear. A call without a number means that no potency is given here. Active and inactive are the calls of the source. The call rests on the fitted dose curve; in most records, active means well fitted curve in the direction sought with a large enough effect; inconclusive means small, poorly fitted or top-dose-only effect, or another doubt; inactive means no such curve, though single readings can be large; an effect the other way counts as inactive or inconclusive.

Chain of Ubiquitin carboxyl-terminal hydrolase 1 (Homo sapiens) (O94782 whole entry, looked up): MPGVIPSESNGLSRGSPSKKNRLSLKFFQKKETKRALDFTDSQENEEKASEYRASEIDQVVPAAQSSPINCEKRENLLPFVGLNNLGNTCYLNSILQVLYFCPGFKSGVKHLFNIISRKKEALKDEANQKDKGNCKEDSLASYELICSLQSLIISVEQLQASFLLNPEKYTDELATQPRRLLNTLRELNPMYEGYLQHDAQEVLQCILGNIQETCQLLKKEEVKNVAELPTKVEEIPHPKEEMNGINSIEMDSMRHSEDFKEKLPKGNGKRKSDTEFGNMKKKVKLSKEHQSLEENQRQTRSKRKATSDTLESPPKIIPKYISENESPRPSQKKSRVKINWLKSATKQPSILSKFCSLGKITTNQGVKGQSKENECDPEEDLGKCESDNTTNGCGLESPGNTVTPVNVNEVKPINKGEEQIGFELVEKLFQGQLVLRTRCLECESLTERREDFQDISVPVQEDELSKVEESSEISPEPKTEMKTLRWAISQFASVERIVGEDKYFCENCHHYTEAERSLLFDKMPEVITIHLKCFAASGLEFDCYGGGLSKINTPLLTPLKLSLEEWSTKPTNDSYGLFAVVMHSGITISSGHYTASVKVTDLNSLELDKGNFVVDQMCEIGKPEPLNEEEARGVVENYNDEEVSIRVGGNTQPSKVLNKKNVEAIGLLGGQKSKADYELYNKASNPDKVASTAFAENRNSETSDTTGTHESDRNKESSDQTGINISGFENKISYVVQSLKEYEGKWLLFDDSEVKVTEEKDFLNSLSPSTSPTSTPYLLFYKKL
Chain of Galactokinase (Homo sapiens) (P51570 whole entry, looked up): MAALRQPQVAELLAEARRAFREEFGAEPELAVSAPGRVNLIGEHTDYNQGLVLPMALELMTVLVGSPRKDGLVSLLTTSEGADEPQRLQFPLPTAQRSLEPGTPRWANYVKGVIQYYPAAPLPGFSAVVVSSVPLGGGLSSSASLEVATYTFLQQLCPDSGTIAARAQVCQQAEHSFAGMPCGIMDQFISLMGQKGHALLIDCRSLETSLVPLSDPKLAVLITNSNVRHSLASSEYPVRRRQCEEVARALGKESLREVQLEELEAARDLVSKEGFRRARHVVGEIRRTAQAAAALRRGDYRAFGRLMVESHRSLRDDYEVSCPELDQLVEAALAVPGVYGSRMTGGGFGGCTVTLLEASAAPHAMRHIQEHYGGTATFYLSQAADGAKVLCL

For `CCC(O)c1ccccc1` (stereo not drawn), the Potency result in test [1] is “inactive”.

Consider `O=C(O)[C@H]1C(=CCO)O[C@H]2CC(=O)N12`, for which the Potency result in test [1] is “inactive”.

As for `Cc1c(O)c(=O)ccn1C`, the compound was classed as inactive in test [2], in test [3], in test [4] and in test [5].

Regarding `O=C(O)CCCC/C=C(\c1ccccc1)c1cccnc1`, the Potency result in test [1] is “inactive”.

With `NC(=O)[C@@H]1CCCN1C(=O)[C@H](Cc1cnc[nH]1)NC(=O)[C@@H]1CCC(=O)N1`, the Potency result in test [1] was “inactive”.

On to `Cc1cc(C)c(NC(=O)C[C@H](CC(=O)O)c2cccc3ccccc23)c(C(=O)N2CCC3(CCCC3)CC2)c1`, for which the call in test [6] and in test [7] was inactive.

Take `CN(C)C(=O)CCSC(SCCC(=O)O)c1cccc(/C=C/c2ccc3ccc(Cl)cc3n2)c1` (stereo not drawn): in test [1], the Potency was 50.1 µM (active).

Consider `O=C(OC1C[C@@H]2CC3C[C@H](C1)N2CC3=O)c1c[nH]c2ccccc12` (stereo partly drawn), for which, in test [1], the Potency result was “inactive”.

In the case of `NCC[C@H](O)C(=O)N[C@@H]1C[C@H](N)[C@@H](O[C@H]2O[C@H](CN)CC[C@H]2N)[C@H](O)[C@H]1O[C@H]1O[C@H](CO)[C@@H](O)[C@H](N)[C@H]1O`, the Potency entry in test [1] was “inactive”.

Consider `O=S(=O)(O)CC(S)CS` (stereo not drawn), for which the Potency result in test [1] was “inactive”.

As to `CNC(=O)OCc1cccc(COC(=O)NC)n1`, in test [1], the Potency result was “inactive”.

In the case of `CCCOC(=O)c1ccccc1O`, in test [1], the Potency entry is “inactive”.

With `COc1ccc(/C=N/NC(=O)c2ccncc2)c(C(=O)O)c1OC`, the Potency entry in test [1] was “inactive”.

Consider `NCC[C@H](O)C(=O)N[C@@H]1C[C@H](N)[C@@H](O[C@H]2O[C@H](CN)[C@@H](O)[C@H](O)[C@H]2O)[C@H](O)[C@H]1O[C@H]1O[C@H](CO)[C@@H](O)[C@H](N)[C@H]1O`, for which the Potency result in test [1] is “inactive”.

Regarding `CN(C)CCCSc1ccccc1NC(=O)/C=C/c1ccccc1`, in test [1], the Potency entry is “inactive”.

`CC(C)(CO)[C@@H](O)C(=O)NCCC(=O)NCCSSCCNC(=O)CCNC(=O)[C@H](O)C(C)(C)CO`: the Potency entry in test [1] is “inactive”.

In the case of `CC(=O)Oc1cc(C(F)(F)F)ccc1C(=O)O`, the Potency entry in test [1] is “inactive”.

As to `C=CCOc1ccc(CC(=O)O)cc1Cl`, the Potency entry in test [1] is “inactive”.

As to `O=C(O)/C=C/C(=O)Nc1ccc(S(=O)(=O)Nc2nccs2)cc1`, the Potency entry in test [1] is “inactive”.

Regarding `C[N+]1(C)[C@@H]2CC(OC(=O)C(O)(c3cccs3)c3cccs3)C[C@H]1[C@@H]1O[C@@H]12` (stereo partly drawn), in test [1], the Potency result was “inactive”.

Regarding `CC(C)(C)CC(C)(C)c1cc(Cc2cc(C(C)(C)CC(C)(C)C)cc(-n3nc4ccccc4n3)c2O)c(O)c(-n2nc3ccccc3n2)c1`, the Potency entry in test [1] is “inactive”.

For the compound `Nc1nc(=O)n([C@@H]2CS[C@H](CO)O2)cc1F`, in test [1], the Potency entry is “inactive”.

Turning to `COc1ccc(/C=C/C(=O)O)cc1`, the Potency result in test [1] is “inactive”.

For the compound `CC(C)NCC(O)COc1ccccc1-n1cccc1` (stereo not drawn), the Potency entry in test [1] was “inactive”.

As to `c1ccc(-n2cnnn2)cc1`, the Potency result in test [1] was “inactive”.

As to `CN[C@@H]1[C@H](O[C@H]2[C@H](O[C@H]3[C@H](O)[C@@H](O)[C@H](N=C(N)N)[C@@H](O)[C@@H]3N=C(N)N)O[C@@H](C)[C@]2(O)C=O)O[C@@H](CO)[C@H](O)[C@H]1O`, the Potency entry in test [1] is “inactive”.

`COc1ccc2c(=O)c(C)c(-c3ccccc3)oc2c1CN(C)C`: in test [1], the Potency entry is “inactive”.

As to `CS(=O)(=O)c1ccc([C@@H](O)[C@@H](COC(=O)CN)NC(=O)C(Cl)Cl)cc1`, in test [1], the Potency result is “inactive”.

`O=C(NNCNNC(=O)c1ccncc1)c1ccncc1`: in test [1], the Potency result was “inactive”.

As to `O=P(O)(O)OP(=O)(O)OP(=O)(O)O`, the Potency result in test [1] was “inactive”.

In the case of `O=P(O)(O)CP(=O)(O)O`, the Potency result in test [1] was “inactive”.

For the compound `CO[C@H]1C[C@@H]2CC[C@@H](C)[C@@](O)(O2)C(=O)C(=O)N2CCCC[C@H]2C(=O)O[C@H]([C@H](C)C[C@@H]2CC[C@@H](OC(=O)C(C)(CO)CO)[C@H](OC)C2)CC(=O)[C@H](C)/C=C(\C)[C@@H](O)[C@@H](OC)C(=O)[C@H](C)C[C@H](C)/C=C/C=C/C=C/1C`, in test [1], the Potency result is “inactive”.

For `CC1CCCCN1CCCOC(=O)c1ccccc1` (stereo not drawn), the Potency entry in test [1] is “inactive”.

Take `Cc1ccccn1`: in test [1], the Potency result was “inactive”.

For the compound `CCSc1ccc2c(c1)N(CCCN1CCN(C)CC1)c1ccccc1S2`, the Potency result in test [1] is “inactive”.

For `CC(C)C1=CC2=CC[C@@H]3[C@](C)(CCC[C@@]3(C)C(=O)O)[C@H]2CC1`, the Potency entry in test [1] is “inactive”.

Consider `CN1CCc2c(c3ccccc3n2Cc2ccccc2)C1`, for which, in test [1], the Potency result is “inactive”.

`O=C(O)c1ccc(OCCn2ccnc2)cc1`: the Potency result in test [1] is “inactive”.

In the case of `CNC(=O)c1c(I)c(C(=O)NCC(=O)Nc2c(I)c(C(=O)O)c(I)c(C(=O)NCCO)c2I)c(I)c(N(C)C(C)=O)c1I`, the Potency result in test [1] is “inactive”.

Regarding `CN(C)c1ccc(C(=C2C=CC(=[N+](C)C)C=C2)c2c(O)c(S(=O)(=O)[O-])cc3cc(S(=O)(=O)O)ccc23)cc1`, the Potency in test [1] was 56.2 µM (active).

On to `OCC1(CO)COC(C(Cl)(Cl)Cl)OC1`, for which, in test [1], the Potency entry is “inactive”.

`CC(C)c1nc(N(C)S(C)(=O)=O)nc(-c2ccc(F)cc2)c1/C=C/C(O)CC(O)CC(=O)O` (stereo not drawn): the Potency result in test [1] is “inactive”.

Turning to `CN1c2c(nc(N)[nH]c2=O)NCC1CNc1ccc(C(=O)NC(CCC(=O)O)C(=O)O)cc1` (stereo not drawn), the Potency result in test [1] is “inactive”.

As to `Cc1ncc(C[n+]2csc(CCOP(=O)(O)O)c2C)c(N)n1`, the Potency entry in test [1] was “inactive”.

Regarding `O=P(O)(O)OC[C@H]1O[C@](O)(COP(=O)(O)O)[C@@H](O)[C@@H]1O`, the Potency entry in test [1] was “inactive”.

Turning to `N#Cc1ccc2c(c1)N(CCCN1CCC(O)CC1)c1ccccc1S2`, the Potency result in test [1] is “inactive”.

Consider `CCCCC[C@H](O)/C=C/[C@H]1[C@H](O)CC(=O)[C@@H]1C/C=C\CCCC(=O)O`, for which the Potency result in test [1] is “inactive”.

`C=CC(=O)O`: the Potency entry in test [1] was “inactive”.

On to `CC(CC=O)CCCC(C)(C)O` (stereo not drawn), for which the Potency result in test [1] is “inactive”.

In the case of `CC(C)OC(=O)Nc1ccc2nc(-c3cscn3)[nH]c2c1`, the Potency entry in test [1] was “inactive”.

In the case of `COc1ccccc1N1CCN(CCCC(=O)c2ccc(F)cc2)CC1`, the Potency entry in test [1] was “inactive”.

As to `CNC(=O)C[C@@H](N)C(=O)N[C@@H](C(=O)N[C@@H]1C(=O)N2[C@@H]1SC(C)(C)[C@@H]2C(=O)O)c1ccc(O)cc1`, the Potency entry in test [1] is “inactive”.

For `CC(=O)Oc1cccc2c1C(=O)c1c(OC(C)=O)cc(C(=O)O)cc1C2=O`, the Potency result in test [1] is “inactive”.

Turning to `Cc1c(C)c2c(c(C)c1OC(=O)CCC(=O)O)CC[C@@](C)(CCC[C@H](C)CCC[C@H](C)CCCC(C)C)O2`, the Potency in test [1] was 35.5 µM (active).

In the case of `NC(=O)[C@H]1O[C@@H](O)[C@H](O)[C@@H](O)[C@@H]1O`, the Potency entry in test [1] was “inactive”.

For the compound `CC(C)(Oc1ccc(C2CCCc3ccccc32)cc1)C(=O)O` (stereo not drawn), in test [1], the Potency entry is “inactive”.

As for `CC[C@H]1OC(=O)[C@H](C)[C@@H](O[C@H]2C[C@@](C)(OC)[C@@H](O)[C@H](C)O2)C(C)[C@@H](O[C@@H]2O[C@H](C)C[C@H](N(C)C)[C@@H]2O)[C@](C)(OC)C[C@@H](C)C(=O)[C@H](C)[C@@H](O)[C@]1(C)O` (stereo partly drawn), the Potency result in test [1] is “inactive”.

For `O=C1c2ccccc2C(=O)C1c1ccc(F)cc1`, in test [1], the Potency entry was “inactive”.

In the case of `CCCOc1cc(N)ccc1C(=O)OCCN(CC)CC`, in test [1], the Potency result was “inactive”.
